{"source": "PubChem BioAssay (NCATS)", "note": "Records with an inconclusive call do not appear. A call without a number means that no potency is given here. Activity calls are given as the source filed them. Calls follow the shape of the dose curve; as a rule, active = well fitted inhibition curve with a large enough effect; inconclusive = small, poorly fitted or top-dose-only effect; inactive = no such curve, though single readings can be large or run the other way. Potency is read from the fitted curve at half-maximal effect."}
{"experiment": "qHTS for Inhibitors of the Aldehyde Dehydrogenase Family (ALDH1A2, ALDH1A3, ALDH2, ALDH3A1) (AID 2061307); also: nearly all actives have a fitted effect of over 50% in size; as to potency: test system not described further here", "settings": "ALDH inhibition qHTS; series mostly up to 50.3 µM"}
{"smiles": "Cc1cc(NC(=O)Nc2nnc(-c3ccncc3)s2)ccc1Br", "Potency": "11.3 µM (active)"}
{"smiles": "Nc1cc(S(=O)(=O)N2CCN(S(=O)(=O)c3ccc4c(c3)OCCO4)CC2)ccn1", "Potency": "inactive"}
{"smiles": "N#CNC(=O)c1ccc(-n2cccc2/C=C2\\NC(=O)N(CC(=O)Nc3ccc(F)cc3)C2=O)cc1", "Potency": "4 µM (active)"}
{"smiles": "CC(=O)N1CCN(c2ccc(NCc3ccco3)cc2)CC1", "Potency": "4 µM (active)"}
{"smiles": "COc1cc(O)c(C(CC(=O)N2C[C@H](C)C[C@H](C)C2)c2ccc3c(c2)OCO3)c(OC)c1", "note": "(stereo partly specified)", "Potency": "inactive"}
{"smiles": "N#Cc1ccc(-c2ccc(CNc3ccc(N4CCOCC4)cc3)cn2)cc1", "Potency": "6.34 µM (active)"}
{"smiles": "CN(C)c1ccc(-c2csc(N3CCC(C(N)=O)CC3)n2)cc1", "Potency": "11.3 µM (active)"}
{"smiles": "CC(=O)Nc1cccc(OCc2cccc(C3Nc4ccccc4C(=O)N3Cc3ccco3)c2)c1", "note": "(stereo unspecified)", "Potency": "7.94 µM (active)"}
{"smiles": "COc1ccc(Cl)cc1C(=O)NCc1nnc2cc(-c3nc(C)no3)ccn12", "Potency": "inactive"}
{"smiles": "O=C(CCC1CCCN(S(=O)(=O)c2ccccc2F)C1)NCCCN1CCOCC1", "note": "(stereo unspecified)", "Potency": "inactive"}
{"smiles": "COc1ccc2c(c1)c(C(=O)CN(C)C)c(C)n2C", "Potency": "inactive"}
{"smiles": "COc1cccc(-c2cccc(C(=O)N3CCN(C(=O)c4ccc(C)cc4)CC3)c2)c1", "Potency": "inactive"}
{"smiles": "Cc1ccsc1CN(C)c1ncnc2ccc(-c3oc(-c4ccccc4)nc3C)cc12", "Potency": "12.6 µM (active)"}
{"smiles": "Cc1cc(C)cc(-c2ccc(C=O)cc2)c1", "Potency": "inactive"}
{"smiles": "COc1ccc(-n2c(C)c(C(C)=O)c3cc(OC(=O)c4ccc(C)cc4)ccc32)cc1", "Potency": "inactive"}
{"smiles": "CC(=O)N1CCN(c2ccc(NCc3ccc(Br)o3)cc2)CC1", "Potency": "10.1 µM (active)"}
